# Source: PubChem BioAssay (NCATS)
# Where “and” joins values, the source holds several entries; their conditions need not be identical. Identical values can stand only once. Inconclusive results are not listed. Calls of active or inactive are those of the source. Unless noted, the call rests on the fitted dose curve; in most records, active means well fitted curve in the direction sought with a large enough effect; inconclusive means small, poorly fitted or top-dose-only effect, or another doubt; inactive means no such curve, though single readings can be large; an effect the other way counts as inactive or inconclusive.
# Assays:
# [1] = qHTS drug screen for cell cycle checkpoint inhibitors in PARPi-resistant BRCA-mutant ovarian cancer cell lines. (AID 1963452; calls by dose curve; further: potency means the concentration at half of the fitted maximal effect); details: PEO1/OlaR viability, CellTiter-Glo luminescence, 96 h; for Z-AUC: stronger effect = lower value
# How it was run: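 PEO1, PEO4 and PEO1/OlaR ovarian cancer cells, 600 per well, exposed 96 h at 37C to a dilution series. Viability read by CellTiter-Glo luminescence, normalized to DMSO and empty wells; activity summarized as Z-AUC.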
# 7G8 = test: qHTS profiling for inhibitors of Plasmodium falciparum proliferation (AID 504749); further: nearly all actives have a fitted effect of over 60% in size; further: potency means the concentration at half of the fitted maximal effect;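 on activity, negative = inhibition: 0% = DMSO vehicle and full inhibition = artemisinin control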; details: P. falciparum in erythrocytes, SYBR Green DNA, 72 h; series mostly up to 28.7 µM
# How it was run: (§1)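 Quantitative HTS: compounds pinned into medium, infected erythrocytes added (0.3% parasitemia, 2.5% hematocrit), 72 h culture at 37 C under 5% CO2. Saponin/Triton lysis with SYBR Green I, overnight RT, then fluorescence read.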
# [2] = qHTS for identification of novel therapeutic agents for treatment of microphthalmiaassociated transcription factor (MiT) renal cell carcinoma (RCC) (AID 1963991; calls by dose curve; further: potency means the concentration at half of the fitted maximal effect); details: CellTiter-Glo, 48 h; for Potency: active = Z-AUC below -0.8 in all three lines; for z-score: stronger effect = lower value
# How it was run: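 Curves over 11 concentrations were fitted to CellTiter-Glo luminescence, scaled between empty wells (0%) and DMSO (100%) viability. Cells were UOK109, UOK124 and UOK145 TFE3-fusion RCC lines at 500/well, exposed 48 hours at 37 C.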
# [3] = qHTS profiling for inhibitors of Plasmodium falciparum proliferation (AID 504749); further: nearly all actives have a fitted effect of over 60% in size; further: potency means the concentration at half of the fitted maximal effect;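 on activity, negative = inhibition: 0% = DMSO vehicle and full inhibition = artemisinin control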; details: P. falciparum in erythrocytes, SYBR Green DNA, 72 h
# How it was run: as §1
# 3D7 = test: as above; details: P. falciparum in erythrocytes, SYBR Green DNA, 72 h; series mostly up to 28.7 µM
# How it was run: as §1
# AA1029 = test: as above; details: P. falciparum in erythrocytes, SYBR Green DNA, 72 h; series mostly up to 28.7 µM
# How it was run: as §1
# [4] = Quantitative High-Throughput drug screen in 47 multiple myeloma cell lines against the NCATS MIPE library collection: KMS28BM_JCRB cell viability assay (AID 1919874); further: nearly all actives have a fitted effect of over 35% in size
# How it was run: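 qHTS format: cells plated (500/well), pin-dosed with MIPE 4.0 compounds, kept 48 h at 37 °C. Readout was CellTiter-Glo luminescence, median RLU.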
# [5] = measured here: PEO1 parental Z-AUC
# [6] = TFE3-RCC UOK109 viability, measured here: UOK109 Z-AUC
# [7] = TFE3-RCC viability, measured here: UOK124 Z-AUC
# [8] = TFE3-RCC viability, measured here: UOK145 Z-AUC
# [9] = at 28.7 µM (top of the series), parasite line A
# [10] = at 28.7 µM (top of the series), parasite line B
# [11] = at 12.8 µM (top of the series), parasite line A
# [12] = at 12.8 µM (top of the series), parasite line B
compound,measurement,setting,value
CC(=O)O[C@]1(C(C)=O)CC[C@H]2[C@@H]3C=C(Cl)C4=CC(=O)[C@@H]5C[C@@H]5[C@]4(C)[C@H]3CC[C@@]21C,Z-AUC,[1],0.151 (inactive)
same,Z-AUC,[1]; [5],0.0304
same,Z-AUC,[1]; measured here: PEO4 Z-AUC,0.0664
same,Potency,7G8,11.2 µM (active)
c1ccc2c(-c3cnn4cc(-c5ccc(N6CCNCC6)cc5)cnc34)ccnc2c1,Z-AUC,[1],-0.163 (inactive)
same,Z-AUC,[1]; [5],-0.568
same,Z-AUC,[1]; measured here: PEO4 Z-AUC,-0.419
same,Potency,[2]; TFE3-RCC UOK109 viability,18.7 µM (active)
same,z-score,[2]; [6],-0.898
same,z-score,[2]; [7],-1.42
same,z-score,[2]; [8],-1.11
CC/C(=C(\c1ccccc1)c1ccc(OCCN(C)C)cc1)c1ccccc1,Z-AUC,[1],-0.344 (inactive)
same,Z-AUC,[1]; [5],-0.716
same,Z-AUC,[1]; measured here: PEO4 Z-AUC,-0.672
same,Potency,7G8,12.6 µM (active)
CN[C@@H](C)C(=O)N[C@H]1CN(C(=O)CC(C)C)CC[C@H]2CC[C@@H](C(=O)NC(c3ccccc3)c3ccccc3)N2C1=O,Z-AUC,[1],0.77 (inactive)
same,Z-AUC,[1]; [5],0.371
same,Z-AUC,[1]; measured here: PEO4 Z-AUC,-0.22
O=C(O)c1cc(-c2ccccc2)nc2ccccc12,"activity, negative = inhibition",[3]; [9],-2.25% (inactive)
same,"activity, negative = inhibition",[3]; [10],7.48% (inactive)
same,outcome,3D7,inactive
same,Potency,7G8,inactive
same,outcome,AA1029,inactive
CC1=C(/C=C/C(C)=C/C=C/C(C)=C/C(=O)Nc2ccc(O)cc2)C(C)(C)CCC1,Z-AUC,[1],0.685 (inactive)
same,Z-AUC,[1]; [5],0.437
same,Z-AUC,[1]; measured here: PEO4 Z-AUC,0.121
same,Potency,[3]; parasite line A,11.2 µM (active)
same,Potency,[3]; parasite line B,10 µM (active)
same,Potency,7G8,8.91 µM (active)
O=c1ccn([C@@H]2O[C@H](CO)[C@H](O)[C@H]2O)c(=O)[nH]1,Potency,[4],inactive
same,z-score,[2]; [6],0.533
same,z-score,[2]; [7],0.584
same,z-score,[2]; [8],0.624
CCN1CCC[C@H]1CNC(=O)c1cc(S(N)(=O)=O)ccc1OC,"activity, negative = inhibition",[3]; [9],7.08% (inactive)
same,"activity, negative = inhibition",[3]; [10],23% (inactive)
same,outcome,3D7,inactive
same,Potency,7G8,inactive
same,outcome,AA1029,inactive
Cc1cccc(Nc2nc(-c3ccncc3)cs2)c1,Z-AUC,[1],0.772 (inactive)
same,Z-AUC,[1]; [5],0.626
same,Z-AUC,[1]; measured here: PEO4 Z-AUC,0.437
C[N+](C)(C)CCCCCC[N+](C)(C)C,"activity, negative = inhibition",[3]; [9],4.23% (inactive)
same,"activity, negative = inhibition",[3]; [10],5.66% (inactive)
same,outcome,3D7,inactive
same,Potency,7G8,inactive
same,outcome,AA1029,inactive
COC(=O)[C@@H]1[C@H]2C[C@H]3c4[nH]c5ccccc5c4CCN3C[C@@H]2CC[C@@H]1O,Z-AUC,[1],0.808 (inactive)
same,Z-AUC,[1]; [5],0.498
same,Z-AUC,[1]; measured here: PEO4 Z-AUC,0.659
CN(C)CCC(c1ccccc1)c1ccccn1 (configuration not stated),"activity, negative = inhibition",[3]; [9],8.91% (inactive)
same,"activity, negative = inhibition",[3]; [10],5.22% (inactive)
same,outcome,3D7,inactive
same,Potency,7G8,5.62 µM (active)
COc1ccccc1N1CCN(CCCNc2cc(=O)n(C)c(=O)n2C)CC1,"activity, negative = inhibition",[3]; [9],-3.41% (inactive) and -6.84% (inactive)
same,"activity, negative = inhibition",[3]; [10],-11.7% (inactive) and -0.932% (inactive)
same,outcome,3D7,inactive
same,Potency,7G8,inactive
same,outcome,AA1029,inactive
O=C1NC(=O)C(c2ccccc2)(c2ccccc2)N1,"activity, negative = inhibition",[3]; [9],3.02% (inactive)
same,"activity, negative = inhibition",[3]; [10],-26.3% (inactive)
same,outcome,3D7,inactive
same,Potency,7G8,inactive
same,outcome,AA1029,inactive
O=C(O)Cc1cccc2ccccc12,"activity, negative = inhibition",[3]; [9],12.1% (inactive)
same,"activity, negative = inhibition",[3]; [10],6.39% (inactive)
same,outcome,3D7,inactive
same,Potency,7G8,inactive
same,outcome,AA1029,inactive
NCCS,"activity, negative = inhibition",[3]; [9],9.12% (inactive)
same,"activity, negative = inhibition",[3]; [10],7.21% (inactive)
same,outcome,3D7,inactive
same,Potency,7G8,inactive
same,outcome,AA1029,inactive
CC(=O)Oc1cc2c(s1)CCN(C(C(=O)C1CC1)c1ccccc1F)C2 (configuration not stated),Z-AUC,[1],0.888 (inactive)
same,Z-AUC,[1]; [5],0.469
same,Z-AUC,[1]; measured here: PEO4 Z-AUC,0.814
CCCNC(=O)NS(=O)(=O)c1ccc(Cl)cc1,"activity, negative = inhibition",[3]; [9],14.4% (inactive)
same,"activity, negative = inhibition",[3]; [10],10.3% (inactive)
same,outcome,3D7,inactive
same,Potency,7G8,inactive
same,outcome,AA1029,inactive
C[C@@H](O)[C@H]1C(=O)N2C(C(=O)O)=C(S[C@@H]3CN[C@H](C(=O)N(C)C)C3)[C@H](C)[C@H]12,"activity, negative = inhibition",[3]; [9],10.4% (inactive)
same,"activity, negative = inhibition",[3]; [10],13.7% (inactive)
same,outcome,3D7,inactive
same,Potency,7G8,inactive
same,outcome,AA1029,inactive
O=C1NCC2(CCN(CCc3ccccc3)CC2)O1,"activity, negative = inhibition",[3]; [9],12% (inactive)
same,"activity, negative = inhibition",[3]; [10],1.55% (inactive)
same,outcome,3D7,inactive
same,Potency,7G8,inactive
same,outcome,AA1029,inactive
Cc1cccc(C)c1OCC(C)N (configuration not stated),"activity, negative = inhibition",[3]; [9],7.67% (inactive)
same,"activity, negative = inhibition",[3]; [10],-7.13% (inactive)
same,outcome,3D7,inactive
CC(C)[C@H](CO)Nc1nc(Nc2ccc(C(=O)O)c(Cl)c2)c2ncn(C(C)C)c2n1,Z-AUC,[1],-0.776 (inactive)
same,Z-AUC,[1]; [5],0.263
same,Z-AUC,[1]; measured here: PEO4 Z-AUC,0.0501
CC(C)n1nc(-c2ccc3oc(N)nc3c2)c2c(N)ncnc21,Potency,[1],871 nM (active)
same,Z-AUC,[1]; [5],-1.21
same,Z-AUC,[1]; measured here: PEO4 Z-AUC,-1.54
same,Potency,[2]; TFE3-RCC UOK109 viability,0.0372 µM (active)
same,z-score,[2]; [6],-2.39
same,z-score,[2]; [7],-2.58
same,z-score,[2]; [8],-3.7
N#CC1(c2ccc(NC(=O)c3cccnc3NCc3ccncc3)cc2)CCCC1,Z-AUC,[1],1.21 (inactive)
same,Z-AUC,[1]; [5],1.37
same,Z-AUC,[1]; measured here: PEO4 Z-AUC,1.27
COc1cc(N2CCC(N3CCN(C)CC3)CC2)ccc1Nc1ncnc(Nc2ccccc2S(=O)(=O)C(C)C)n1,Z-AUC,[1],0.282 (inactive)
same,Z-AUC,[1]; [5],0.069
same,Z-AUC,[1]; measured here: PEO4 Z-AUC,0.238
CCN(CC)C(=O)c1ccc(O)c(OC)c1,"activity, negative = inhibition",[3]; [11],6.06% (inactive)
same,"activity, negative = inhibition",[3]; [12],6.5% (inactive)
same,"activity, negative = inhibition",[3]; [9],14.7% (inactive)
same,"activity, negative = inhibition",[3]; [10],-14.5% (inactive)
same,outcome,3D7,inactive
same,Potency,7G8,inactive
same,outcome,AA1029,inactive
CC(=O)CCCCn1c(=O)c2c(ncn2C)n(C)c1=O,"activity, negative = inhibition",[3]; [11],-2.51% (inactive)
same,"activity, negative = inhibition",[3]; [12],2.9% (inactive)
same,outcome,3D7,inactive
same,Potency,7G8,inactive
same,outcome,AA1029,inactive
O=C(NCCN1CCOCC1)c1ccc(Cl)cc1,"activity, negative = inhibition",[3]; [9],9.62% (inactive)
same,"activity, negative = inhibition",[3]; [10],3.61% (inactive)
same,outcome,3D7,inactive
same,Potency,7G8,inactive
same,outcome,AA1029,inactive
